PKA-R2B activ – activators of PKA-R2B holoenzyme, primary screen, biochemical, fluorescence polarization, Cy5-IP20, human; 0.079% of 340,000 active; activation, % at 11.4 µM; cAMP-dependent protein kinase catalytic subunit beta (Homo sapiens) + cAMP-dependent …; PKA-R2B holoenzyme dissociation; R2B truncated from residue 108, S112A mutant; 0% DMSO only, 100% 113 µM cGMP;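 active = activation above a cutoff set at the mean over all compounds plus 3 SD, cut at about 18% in these data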;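 also: higher means more holoenzyme dissociation and a rise in polarization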
PKA-R1A act – activators of PKA-R1A holoenzyme, primary screen, biochemical, fluorescence polarization, Cy5-IP20, bovine R1A, mouse PKAc; cAMP-dependent protein kinase type I-alpha regulatory subunit (Bos taurus) + …; PKA-R1A dissociation; scaled: DMSO 0%, 113 µM cGMP 100%; activation, % at 11.4 µM; 0.083% of 340,000 active;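 active = percent activation above the mean of all tested compounds plus 3 SD, cut at about 19% in these data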;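 also: higher means more PKAc released from R1A so a rise in polarization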
Rin1 Abl inh – inhibitors of Rin1-Abl protein binding, primary screen, biochemical, TR-FRET. Tyrosine-protein kinase ABL1 (Homo sapiens) + Ras and Rab interactor 1 (Homo sapiens), …. inhibition, % at 7.35 µM. 0.4% of 360,000 active; in the data active = inhibition above about 5%, passing the limit was not always enough
IDE act – human IDE activators in live cells, primary screen, fluorescence polarization, HEK cells, FAbeta-B substrate | Insulin-degrading enzyme (Homo sapiens), P14735 | FAbeta-B cleavage; 0% vehicle, 100% cell-free pure enzyme wells | activation, % at 5.96 µM | 0.073% of 340,000 active;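 active = activation above the mean of all tested compounds plus 3 SD, set per screening campaign, cut at about 17% in these data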
Target sequence (P14735 whole entry, looked up): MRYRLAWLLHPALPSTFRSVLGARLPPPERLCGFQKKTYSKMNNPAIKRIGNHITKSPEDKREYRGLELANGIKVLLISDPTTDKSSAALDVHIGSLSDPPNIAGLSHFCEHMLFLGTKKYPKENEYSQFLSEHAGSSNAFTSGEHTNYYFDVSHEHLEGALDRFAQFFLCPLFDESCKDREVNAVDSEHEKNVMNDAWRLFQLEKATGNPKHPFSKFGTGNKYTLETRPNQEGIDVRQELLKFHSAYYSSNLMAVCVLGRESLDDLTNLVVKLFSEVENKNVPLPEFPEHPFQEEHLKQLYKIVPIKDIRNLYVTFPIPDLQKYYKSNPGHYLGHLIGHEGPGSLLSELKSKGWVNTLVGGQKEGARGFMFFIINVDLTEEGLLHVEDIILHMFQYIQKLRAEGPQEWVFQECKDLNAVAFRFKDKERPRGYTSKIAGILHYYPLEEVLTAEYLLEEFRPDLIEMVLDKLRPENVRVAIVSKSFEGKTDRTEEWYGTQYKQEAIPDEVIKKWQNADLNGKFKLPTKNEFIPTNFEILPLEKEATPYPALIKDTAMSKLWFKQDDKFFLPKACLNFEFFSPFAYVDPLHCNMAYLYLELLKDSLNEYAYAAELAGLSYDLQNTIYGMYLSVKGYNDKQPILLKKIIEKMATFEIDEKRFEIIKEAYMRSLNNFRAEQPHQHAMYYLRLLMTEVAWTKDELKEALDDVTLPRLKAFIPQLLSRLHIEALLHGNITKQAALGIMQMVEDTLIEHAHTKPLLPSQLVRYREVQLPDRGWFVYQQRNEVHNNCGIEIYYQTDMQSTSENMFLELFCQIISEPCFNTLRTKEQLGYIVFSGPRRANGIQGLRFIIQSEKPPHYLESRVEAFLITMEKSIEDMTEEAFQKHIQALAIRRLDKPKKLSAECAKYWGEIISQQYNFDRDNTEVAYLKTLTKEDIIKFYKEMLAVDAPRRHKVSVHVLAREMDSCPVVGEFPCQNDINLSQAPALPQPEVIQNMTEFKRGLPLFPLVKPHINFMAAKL
E coli Lon inh – inhibitors of E. coli Lon protease, primary screen, biochemical, fluorescence polarization. P0A9M0. purified E. coli Lon protease. inhibition, % at 7.94 µM. 0.42% of 360,000 active; in the data active = inhibition above about 13%, passing the limit was not always enough;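 also: 0% = enzyme with probe and DMSO and 100% = no enzyme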
IDE cell inh – human IDE inhibitors in live cells, primary screen, fluorescence polarization, HEK cells, FAbetaB substrate; FAbetaB cleavage; Insulin-degrading enzyme (Homo sapiens), P14735; AID 434962, 2010; inhibition, % at 5.59 µM; 0.41% of 320,000 active;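 active = percent inhibition above the average of all tested compounds plus 3 SD, set per screening campaign, cut at about 16% in these data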;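 also: IDE supplied by intact live HEK cells; FP after avidin binding of uncleaved biotin substrate so inhibition keeps polarization high; 0% = DMSO wells and 100% = 60 µM reference IDE inhibitor Ii1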
* hit, by the source's call. Shown are actives, neighbours in structure and some others; about 1.3% of the full set was active somewhere.

Screening COc1cc(/C=C2\SC(=S)N(N3CCOCC3)C2=O)ccc1O returned PKA-R2B activ -9.1, PKA-R1A act -11.5, Rin1 Abl inh 0.4, IDE act -29.6, E coli Lon inh -14.5 and IDE cell inh 19.1*.
`Cn1c(CN2CCOCC2)nnc1SCC(=O)Nc1ccc([N+](=O)[O-])cc1O` gave PKA-R2B activ -8.1, PKA-R1A act -7.4, Rin1 Abl inh -6.3, IDE act 23.7*, E coli Lon inh -7.8 and IDE cell inh -15.7.
`COc1cc(C2Nc3cccc4cccc(c34)N2)ccc1O` gave PKA-R2B activ -3.9, PKA-R1A act 1.3, Rin1 Abl inh 0.4, IDE act 19.0*, E coli Lon inh -4.2 and IDE cell inh -0.8.
For CC1(C(=O)Nc2cccc(S(=O)(=O)N3CCOCC3)c2)Cc2ccccc2C(=O)O1 (stereo unspecified) the results were PKA-R2B activ -8.1, PKA-R1A act -1.8, Rin1 Abl inh -1.6, IDE act 1.4, E coli Lon inh 0.1 and IDE cell inh 5.5.
CON(C)C(=O)CCN(C(=O)OC(C)(C)C)c1ccccc1 was read as PKA-R2B activ -3.6, PKA-R1A act -3.3, Rin1 Abl inh 4.0, IDE act 4.9, E coli Lon inh -21.4 and IDE cell inh 4.7.
Screening Cc1ccc2sc(N(CCCN(C)C)C(=O)c3ccc(Br)s3)nc2c1C returned PKA-R2B activ -0.1, PKA-R1A act -5.0, Rin1 Abl inh -4.2, IDE act 17.9*, E coli Lon inh 1.9 and IDE cell inh 2.0.
`O=C1c2ccccc2C(=O)N1c1ccc(Cl)cc1` gave IDE cell inh -0.5.
For CC(C)[C@H](NC(=O)c1ccco1)C(=O)OCC(=O)c1ccc2c(c1)NC(=O)CO2 the results were PKA-R2B activ -2.0, PKA-R1A act -3.6, Rin1 Abl inh 2.5, IDE act -2.9, E coli Lon inh -0.6 and IDE cell inh 1.8.
`Cc1ccc(S(=O)(=O)Nc2ccc(O)c3ccccc23)c(C)c1` gave PKA-R2B activ 5.5, PKA-R1A act 1.8, Rin1 Abl inh 4.9, IDE act -0.1 and E coli Lon inh 7.2.
Screening Cc1nn(C)c(C)c1NS(=O)(=O)c1ccc(Cl)cc1 returned PKA-R2B activ -7.3, PKA-R1A act -2.4, Rin1 Abl inh -2.8, IDE act 6.2, E coli Lon inh -10.5 and IDE cell inh 1.0.
`O=C(Nc1nc2ccccc2s1)c1ccc(N2CCCCC2)c([N+](=O)[O-])c1` gave PKA-R2B activ -2.5, PKA-R1A act -6.1, Rin1 Abl inh -1.4, IDE act 2.6, E coli Lon inh -0.1 and IDE cell inh 0.1.
Screening O=C(OCc1c(F)cccc1Cl)c1cc([N+](=O)[O-])ccc1N1CCOCC1 returned PKA-R2B activ -5.7, PKA-R1A act -4.5, Rin1 Abl inh -2.6, IDE act 4.4, E coli Lon inh -3.6 and IDE cell inh 1.3.
CC(C)NC(=O)/C(C#N)=C/c1ccc2c(c1)OCCO2 was read as PKA-R2B activ 1.9, PKA-R1A act -20.8, Rin1 Abl inh 0.5, IDE act 4.2, E coli Lon inh -5.5 and IDE cell inh 1.2.
For COc1cccc2c1NC(C(=O)O)C1CC=CC21 (stereo unspecified) the results were PKA-R2B activ -7.1, PKA-R1A act 1.8, Rin1 Abl inh 7.6*, IDE act 1.4, E coli Lon inh -11.7 and IDE cell inh 4.1.
Screening COC(=O)c1[nH]c2ccc(F)cc2c1NS(=O)(=O)c1ccc(F)c(C)c1 returned PKA-R2B activ -3.8, PKA-R1A act -7.4, Rin1 Abl inh -1.9, IDE act 1.7, E coli Lon inh -3.8 and IDE cell inh 4.5.
Screening COc1ccc2[nH]c(=O)c(CN(C(=O)c3cccnc3)c3ccccc3)cc2c1 returned PKA-R2B activ 3.8, PKA-R1A act -0.6, Rin1 Abl inh 1.1, IDE act -11.3, E coli Lon inh -7.1 and IDE cell inh 5.9.
`O=C(NC1(O)C(=O)c2ccccc2C1=O)c1ccc(C(F)(F)F)cc1` gave Rin1 Abl inh 18.0*, E coli Lon inh 0.3 and IDE cell inh 3.0.
O=C(CNC(=O)c1ccc(Br)cc1)NCC(=O)OCC(=O)c1ccc([N+](=O)[O-])cc1 was read as PKA-R2B activ -7.3, PKA-R1A act -1.4, Rin1 Abl inh 1.2, IDE act -5.1, E coli Lon inh 3.9 and IDE cell inh 17.3*.
For O=C1C=C(c2ccc(-c3ccccc3)cc2)C[C@@H](c2ccc3c(c2)OCO3)C1 the results were PKA-R2B activ 3.3, PKA-R1A act 3.7, Rin1 Abl inh 0.4, IDE act 42.7*, E coli Lon inh -6.0 and IDE cell inh 0.6.
COc1cc(OC)cc(C(=O)N[C@H](C(=O)Nc2nc(-c3ccc(OC)c(OC)c3)cs2)C(C)C)c1 was read as PKA-R2B activ 5.2, PKA-R1A act 8.2, Rin1 Abl inh 2.1, IDE act 9.0, E coli Lon inh 11.4 and IDE cell inh 4.0.
`O=C(NCCOc1nc(N2CCCCC2)nc(N2CCOCC2)n1)Nc1ccccc1` gave PKA-R2B activ -6.1, PKA-R1A act 0.1, Rin1 Abl inh 0.9, IDE act 0.9, E coli Lon inh 0.3 and IDE cell inh 0.9.
`O=C1/C(=C/c2ccc(O)cc2)SC(=S)N1Cc1cccnc1` gave PKA-R2B activ -6.3, PKA-R1A act -9.5, Rin1 Abl inh 1.3, IDE act -19.1, E coli Lon inh -12.8 and IDE cell inh 21.5*.
`Cc1cc(N)c2cc(NC(=O)/C=C/c3ccccc3Cl)ccc2n1` gave PKA-R2B activ 9.0, PKA-R1A act -14.1, Rin1 Abl inh -10.4, IDE act 28.3*, E coli Lon inh -12.4 and IDE cell inh -0.7.
Screening CCOc1ccc(C2C(C#N)=C(N)SC(N)=C2C#N)cc1OC returned IDE cell inh 20.1*.
Screening COc1ccccc1NS(=O)(=O)c1cccc(NC(=O)C2CC2)c1 returned PKA-R2B activ -2.2, PKA-R1A act -2.4, Rin1 Abl inh 0.1, IDE act 21.2*, E coli Lon inh -5.6 and IDE cell inh -4.8.
`CSCCCNC(=O)c1ccc(OC2CCN(CCc3ccccc3)CC2)cc1` gave PKA-R2B activ 3.0, PKA-R1A act 1.2, Rin1 Abl inh -2.4, IDE act 3.8, E coli Lon inh -6.6 and IDE cell inh 1.5.
`NC(=S)N=Nc1c(O)cc(O)c2[nH]c(=O)ccc12` gave PKA-R2B activ 0.7, PKA-R1A act -3.8, Rin1 Abl inh 14.5*, IDE act 2.1 and E coli Lon inh 10.8.

Screening data from PubChem.
